Our source for the AC50 and outcome values is PubChem BioAssay (EPA / NIEHS).

The AC50 is the concentration giving half of the maximal activity seen.

Where “and” joins values, the source holds several entries; their conditions need not be identical. Equal entries are not always repeated. Results filed as inconclusive are left out. More than one record can exist for a structure, and the calls need not agree. Calls of active or inactive are those of the source. Rule for the calls: active = hit-call score of the fitted dose curve at least 0.9, where 1 is the maximum; inconclusive = response in the unintended direction; inactive = score below 0.9.

Sequence of Luciferin 4-monooxygenase (Photinus pyralis) (P08659 whole entry, looked up): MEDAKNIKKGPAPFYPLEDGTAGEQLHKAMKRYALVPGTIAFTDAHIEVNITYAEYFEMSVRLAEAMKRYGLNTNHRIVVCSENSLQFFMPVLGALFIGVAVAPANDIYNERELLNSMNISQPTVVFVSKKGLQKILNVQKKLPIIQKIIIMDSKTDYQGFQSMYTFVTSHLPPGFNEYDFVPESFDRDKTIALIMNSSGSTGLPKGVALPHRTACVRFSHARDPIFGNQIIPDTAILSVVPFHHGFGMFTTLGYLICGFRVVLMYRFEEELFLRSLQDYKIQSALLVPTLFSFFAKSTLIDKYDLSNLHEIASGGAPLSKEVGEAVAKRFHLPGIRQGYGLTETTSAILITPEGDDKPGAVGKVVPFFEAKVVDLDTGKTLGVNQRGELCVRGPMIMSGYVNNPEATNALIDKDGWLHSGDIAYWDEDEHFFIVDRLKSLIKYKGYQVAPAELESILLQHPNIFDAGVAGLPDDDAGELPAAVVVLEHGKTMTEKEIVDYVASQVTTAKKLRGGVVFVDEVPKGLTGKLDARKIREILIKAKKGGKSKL

Tested on in one assay: not listed separately
The assay is described as follows: ArunA_Migration_hNC: ArunA Biomedical's Oris Neural Crest (hNC) Cell Migration Assay (AID 2283755). On the procedure: ArunA_Migration_hNC is a cell-based, single-readout assay that uses human H9-derived embryonic neural crest stem cells (hNC). Measurements were taken 72 hours after chemical dosing in a 96-well plate.ArunA_Migration_hNC is an assay component measured from the ArunA_Migration_hNC assay. It is designed to make measurements of cell migration, a form of distribution reporter, as detected with fluorescence intensity signals by HCS Fluorescent Imaging technology. Data from the assay component ArunA_Migration_hNC was analyzed at the endpoint, ArunA_Migration_hNC, in the positive analysis fitting direction relative to DMSO as the negative control and baseline of activity. Using a type of distribution reporter, loss-of-signal activity can be used to understand the cell migration. To generalize the intended target to other relatable targets, this assay endpoint is annotated to the neurodevelopment intended target family, where the subfamily is migration.
To assess the hNP and hNC migration and cell titer endpoints, 60,000 cells per well were plated onto Matrigel in basal growth medium with LIF and bFGF in a 96-well plate format. Plates were incubated for 16 h at 37C followed by a 72 h exposure to chemical in the test medium. For the migration endpoints, cells were seeded and incubated in presence of 'seeding stoppers' to prevent cell migration and growth into the detection zone. At the beginning of chemical exposure, stoppers were removed, and growth medium was replaced with test medium. In the case of the stopper control wells, stoppers remained in place following replacement of growth medium with test medium. Following 72 -h exposure to the test medium, cells were stained at 37C for 30-60 min with calcein-AM. Cell viability in the detection zone was quantitated using a Flexstation3 microplate reader (ex494 nm/em 517 nm). Corresponding cell titer endpoints were assessed for the hNP and hNC cells using the Promega CellTiter Aqueous One Solution Cell Proliferation Assay (Cat no. G3581; CellTiter 96). Finally, to gain insight into the mechanisms by which cells migrate into the detection zone, Ki-67 expression was quantified for 10 additional chemicals in the hNP and hNC systems. Additionally, cytochalasin D was used as a positive control to inhibit cell migration. Supplementing the AB2 Basal Medium: 1. Decontaminate the external surfaces of all supplement vials and the medium bottle with ethanol or isopropanol. 2. Aseptically open each supplement vial and add the amount indicated below to the basal medium with a pipette. To make 100 ml of complete medium: AB2 Neural Medium 96 mL, ANS Supplement 2 mL, bFGF (50 ug/mL) 40 uL, LIF (10 ug/mL) 100 uL, L-Glutamine (200 mM) 1 mL, Penicillin (5,000 U/mL)/ Streptomycin (5,000 ug/mL) 1 mL. 3. […]
Regarding `N[C@@H](Cc1cc(I)c(Oc2ccc(O)c(I)c2)c(I)c1)C(=O)O`, the AC50 was 56.2 µM (active).

In the case of `CC(C)(c1ccc(O)cc1)c1ccc(O)cc1`, the compound was classed as inactive.

As to `S=C(S)NCCNC(=S)S.[Mn+2].[S-]C([S-])=NCCN=C([S-])[S-].[Zn+2]`, the half-maximal activity concentration (AC50) was 50 µM (active).

As to `CC(C)CCCCCCc1ccc(O)cc1`, the half-maximal activity concentration (AC50) is 4.41 µM (active).

Tested on in the next assay: not listed separately
The assay is described as follows: ArunA_NOG_NucleusCount: ArunA Biomedical's Neurite Outgrowth (NOG) Assay for Nucleus Count (AID 2283756). The method in brief:
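Human H9-derived differentiated neurons were exposed for 48 h right after seeding. Hoechst-stained nuclei gated by size and intensity were counted by automated high-content imaging as viable neurons. Loss of signal vs DMSO.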
`N[C@@H](Cc1cc(I)c(Oc2ccc(O)c(I)c2)c(I)c1)C(=O)O`: the call was inactive.

Take `CC(C)(c1ccc(O)cc1)c1ccc(O)cc1`: the outcome was inactive.

For the compound `S=C(S)NCCNC(=S)S.[Mn+2].[S-]C([S-])=NCCN=C([S-])[S-].[Zn+2]`, the compound was called inactive.

The target of a further assay is Luciferin 4-monooxygenase (Photinus pyralis) (UniProt P08659). Briefly: CCTE_Simmons_QuantiLum_inhib_2: CCTE's Firefly Luciferase Inhibition Assay, Simmons Lab (AID 2283767).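 For AC50: potency for inhibitors that lower luciferase luminescence relative to DMSO.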 The method in brief:
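Recombinant firefly luciferase (5 ng/well, 200 mM potassium phosphate with 1 mg/ml BSA) was exposed to 8 concentrations from 5 nM to 87.5 uM (final, 0.5% DMSO) for 30 min at 37C in the dark. Loss of luminescence versus DMSO was read after injecting D-luciferin/ATP-analogue reagent.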
Turning to `O=C(c1ccc(O)cc1O)c1ccc(O)cc1O`, the AC50 was 47.2 µM (active).

With `CN(C)C(=O)Nc1ccc(Cl)c(Cl)c1`, the compound was classed as inactive.

In the case of `N[C@@H](Cc1cc(I)c(Oc2ccc(O)c(I)c2)c(I)c1)C(=O)O`, the result was inactive.

As to `CC(C)(c1ccc(O)cc1)c1ccc(O)cc1`, the outcome was inactive.

Take `O=C(Nc1ccc([N+](=O)[O-])cc1Cl)c1cc(Cl)ccc1O`: the compound was called inactive.

With `S=C(S)NCCNC(=S)S.[Mn+2].[S-]C([S-])=NCCN=C([S-])[S-].[Zn+2]`, the AC50 was 22.6 µM (active) [middle of 4 runs] and the call was inactive.

On to `S=C([S-])NCCNC(=S)[S-].[Mn+2]`, for which the outcome was inactive.

Take `CSC(=O)c1cccc2nnsc12`: the result was inactive.

On to `CCCOC(=O)c1ccc(C(=O)OCCC)nc1`, for which the outcome was inactive.

As to `CCCCOCCOCCOCc1cc2c(cc1CCC)OCO2`, the result was inactive.

In the case of `N#CSCSc1nc2ccccc2s1`, the AC50 is 0.435 µM (active).

Consider `CCOC(=O)C(C)Oc1ccc(Oc2nc3ccc(Cl)cc3o2)cc1` (configuration not stated), for which the AC50 was 71.3 µM (active).

Consider `Oc1ccc(C(c2ccc(O)cc2)C(Cl)(Cl)Cl)cc1`, for which the result was inactive.

For `CC(C)CCCCCCc1ccc(O)cc1`, the result was inactive.

In the case of `c1ccc(Nc2ccccc2)cc1`, the result was inactive.

The next assay deals with chicken Androgen Receptor (AR), gene 422165. The assay is described as follows: ATG_chAR_XSP1: Attagene TRANS-FACTORIAL Multi-Species (XSP1) HepG2 Assay for chicken Androgen Receptor (AR) (AID 2283768). In short, it runs like this:
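HepG2 cells transiently transfected with multiplexed GAL4-UAS reporter units expressing chimeric chicken AR-Gal4; 3 nM 6-alpha-fluorotestosterone for partial AR stimulation; 24 h after dosing, reporter mRNA by RT-PCR and capillary electrophoresis, gain-of-signal versus DMSO.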
For `CCCCC(CC)COC(=O)c1ccccc1C(=O)O` (configuration not stated), the AC50 was 26.5 µM (active).

With `O=C(c1ccc(O)cc1O)c1ccc(O)cc1O`, the half-maximal activity concentration (AC50) is 0.133 µM (active).

On to `CC1(C)C(C=C(Cl)Cl)C1C(=O)OCc1cccc(Oc2ccccc2)c1` (configuration not stated), for which the outcome was inactive.

The next assay concerns zebrafish Androgen Receptor (AR), gene 100005148. Briefly: ATG_zfAR_XSP1: Attagene TRANS-FACTORIAL Multi-Species (XSP1) HepG2 Assay for zebrafish Androgen Receptor (AR) (AID 2283771). The method in brief:
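HepG2 cells were transiently transfected with a zebrafish AR-GAL4 reporter system and partially stimulated with 3 nM 6-alpha-fluorotestosterone. Reporter mRNA was measured after 24 h dosing by RT-PCR with capillary electrophoresis, and gain-of-signal was fitted relative to DMSO.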
Regarding `CCCCC(CC)COC(=O)c1ccccc1C(=O)O` (configuration not stated), the compound was called inactive.

`CC(=O)S[C@@H]1CC2=CC(=O)CC[C@]2(C)[C@H]2CC[C@@]3(C)[C@@H](CC[C@@]34CCC(=O)O4)[C@H]12`: the compound was called inactive.

Take `C#C[C@]1(O)CC[C@H]2[C@@H]3CCC4=CC(=O)CC[C@@H]4[C@H]3CC[C@@]21CC`: the AC50 is 1.12 nM (active) and 0.357 nM (active).

In the case of `C=CCOC(Cn1ccnc1)c1ccc(Cl)cc1Cl` (configuration not stated), the outcome was inactive.

With `CCCCC(CC)CN1C(=O)C2C3C=CC(C3)C2C1=O` (configuration not stated), the result was inactive.

Take `CC1(C)C(C=C(Cl)Cl)C1C(=O)OCc1cccc(Oc2ccccc2)c1` (configuration not stated): the outcome was inactive.
